# Assay results reported in PubChem BioAssay (Tox21).
# Inconclusive results are not listed. Active and inactive are the calls of the source. Calls follow the shape of the dose curve; as a rule, active = well fitted activation curve with a large enough effect in the repeat runs; inconclusive = weak or mixed curves; inactive = flat fitted curve, though single readings scatter.
# Test: A CellTox Green Cytotoxicity Assay to monitor cytotoxicity in HEK293 cells - 24 hour (AID 1224875); also: nearly all actives have a fitted effect of over 45% in size
# Settings: CellTox Green fluorescence; series mostly up to 76.8 µM; activity change: at the top concentration
# Description: National Center for Advancing Translational Sciences [NCATS]
# NIH Chemical Genomics Center [NCGC]
# U.S. Environmental Protection Agency [EPA]
# National Institutes of Environmental Health Sciences [NIEHS]
# National Toxicology Program [NTP]
# Cell-based models are critical for drug discovery. Determining the natural cytotoxic effects resulting from test compounds is an essential research activity. A CellTox Green Cytotoxicity Assay to monitor cytotoxicity in real time of continues cell culture during 40 hours of the compound treatment was used to screen Tox21 10K library compounds in Hek293 cells. CellTox Green Cytotoxicity Assay is a nonlytic, homogeneous, biofluorescent method to measure cytotoxicity in cell culture after experimental manipulation. The assay system uses a proprietary asymmetric cyanine dye that is excluded from viable cells but preferentially stains the dead cell's DNA. […] Viable cells produce no appreciable increases in fluorescence. Therefore, the fluorescence signal produced by the binding interaction with dead cell DNA is proportional to cytotoxicity.
# The mixture of Hek293 cell suspension and reagents were dispensed at 600cells/6 ul/well in 1536-well tissue culture treated black solid bottom plates using a Multidrop dispenser. After the assay plates were incubated at a 37 C/5% CO2 incubator for 5 hours, 23 nL of compounds dissolved in DMSO, positive and negative controls was transferred to the assay plate by a pintool work station. The plates were incubated at 37 C for 40 hours. The fluorescence intensity were measured at 0h, 8h, 16h, 24h, 32h and 40h time points using ViewLux plate reader during compound treatment.
# % is scaled to controls: 0 for no effect and ±100 for the full control effect; potency is read from the fitted curve at half-maximal effect.
SMILES,activity change,Potency
O=C(O)c1c(O)c(-c2ccccc2)nc2ccccc12,"-5.47% [at 35.3 µM, stronger effect = higher value] (inactive)",
CCC(C)(C)C1CCC(O)CC1 (stereo not given),19.8% (inactive),
COCCOC(=O)C1=C(C)NC(C)=C(C(=O)OC/C=C/c2ccccc2)C1c1cccc([N+](=O)[O-])c1 (stereo not given),"-2.35% [at 35.3 µM, stronger effect = higher value] (inactive)",
O=C(NCCCN1CCOCC1)c1ccc(Cl)cc1,"-4.74% [at 35.3 µM, stronger effect = higher value] (inactive)",
Nc1c(I)cc(I)c(C(=O)N(CCC(=O)O)c2ccccc2)c1I,"-18.8% [at 35.3 µM, stronger effect = higher value] (inactive)",
COC(=O)c1cc(S(N)(=O)=O)ccc1OC,"7.83% [at 35.3 µM, stronger effect = higher value] (inactive)",
CCCCC(CC)CNCC(CC)CCCC (stereo not given),-14.5% (inactive),
NC(=O)Nc1ccc(Cl)c(Cl)c1,-0.0163% (inactive),
Cc1c(C(=O)NN2CCCCC2)nn(-c2ccc(Cl)cc2Cl)c1-c1ccc(Cl)cc1,"-5.88% [at 35.3 µM, stronger effect = higher value] (inactive)",
C=CC(C)(O)CCCC(C)CCCC(C)CCCC(C)C (stereo not given),-9.23% (inactive),
CCc1cccc(N(C)C(N)=Nc2cccc3ccccc23)c1,"-6.81% [at 35.3 µM, stronger effect = higher value] (inactive)",
CC(C)(O)c1ccccc1CC[C@@H](SCC1(CC(=O)O)CC1)c1cccc(/C=C/c2ccc3ccc(Cl)cc3n2)c1,"10.3% [at 35.3 µM, stronger effect = higher value] (inactive)",
CC1C2CC(CC2C2CCCC(O)C2)C1(C)C (stereo not given),,49 µM (active)
O=C(CCCCCCC(=O)Nc1ccccc1)NO,"-10.5% [at 35.3 µM, stronger effect = higher value] (inactive)",
O=C(CCCN1CCC(O)(c2ccc(Br)cc2)CC1)c1ccc(F)cc1,"-2.04% [at 35.3 µM, stronger effect = higher value] (inactive)",
OCCSc1ccccc1,7.39% (inactive),
c1cc[c]([Bi]([c]2ccccc2)[c]2ccccc2)cc1,8.02% (inactive),
CCCCCCOC(=O)C(C)C,9.15% (inactive),
O=C(O)c1snc(Cl)c1Cl,1.65% (inactive),
COc1ccccc1N=Nc1c(S(=O)(=O)O)cc2cc(S(=O)(=O)O)cc(NC(C)=O)c2c1O,-24.7% (inactive),

SMILES,activity change,Potency
CCCCC(CC)COC(=O)COc1ccc(Cl)cc1C (stereo not given),-2.51% (inactive),
C[N+](C)(C)CCOC(N)=O,"-16.6% [at 35.3 µM, stronger effect = higher value] (inactive)",
CN(C)C(=O)Nc1ccc(Oc2ccc(Cl)cc2)cc1,-0.1% (inactive),
CC(Cl)C(Cl)Cl (stereo not given),,42.9 µM (active)
O=C1OCCN1/N=C/c1ccc([N+](=O)[O-])o1,"-2.62% [at 35.3 µM, stronger effect = higher value] (inactive)",
CCCCC(CC)C(=O)OCCOCCOCCOCCOC(=O)C(CC)CCCC (stereo not given),5.24% (inactive),
CCC(C)(O)CCC=C(C)C (stereo not given),-0.7% (inactive),
O=C(Nc1ccccc1)Nc1ccccc1,4.85% (inactive),
COC(=O)c1cc(Cl)ccc1NS(=O)(=O)C(F)(F)F,"-9.59% [at 35.3 µM, stronger effect = higher value] (inactive)",
Cc1ccccc1N1C(=O)c2cc(S(N)(=O)=O)c(Cl)cc2NC1C (stereo not given),"2.59% [at 35.3 µM, stronger effect = higher value] (inactive)",
Fc1c(F)c(F)c(Br)c(F)c1F,-11.4% (inactive),
OC(CCCN1CCCCC1)(c1ccccc1)c1ccccc1,"-4.44% [at 35.3 µM, stronger effect = higher value] (inactive)",
CO[C@H]1C=CO[C@@]2(C)Oc3c(C)c(O)c4c(O)c(c5c(c4c3C2=O)=NC2(CCN(CC(C)C)CC2)N=5)NC(=O)/C(C)=C\C=C/[C@H](C)[C@H](O)[C@@H](C)[C@@H](O)[C@@H](C)[C@H](OC(C)=O)[C@@H]1C,-12.9% (inactive),
CCC(C)=O,-0.602% (inactive),
C=C(C)C(=O)OCCOC(=O)CC(C)=O,-8.53% (inactive),
Cc1oncc1C(=O)Nc1ccc(C(F)(F)F)cc1,,inactive
O=C(CCCN1CCN(c2ccc(F)cc2)CC1)NC1c2ccccc2CSc2ccccc21 (stereo not given),"-6.88% [at 35.3 µM, stronger effect = higher value] (inactive)",
CC(C)CCCCCCOC(=O)CCCCC(=O)OCCCCCCC(C)C,-4.36% (inactive),
CCC(C(=O)OCCOCCN(CC)CC)c1ccccc1 (stereo not given),"-21.4% [at 35.3 µM, stronger effect = higher value] (inactive)",
Cc1ccnc2ccccc12,1.09% (inactive),
